Laboratory results published in PubChem BioAssay (NCI).
About 79,000 compounds went through this panel and 15% of them were active in at least one assay; those are over-represented in the sample as a whole. The source made the active and inactive calls. Cut-off read from the data, not from the text of the source: active = growth inhibition above about 70%; inactive = the rest.

Assays:
[1] = NCI Yeast Anticancer Drug Screen. Data for the rad50 strain (AID 155);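 note: 0% = growth of vehicle-only cultures of the same strain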; settings: S. cerevisiae rad50 strain growth inhibition, stronger effect = higher value
Method in brief: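 Compounds were tested on a yeast strain with an engineered DNA damage repair alteration; the reported value is growth inhibition normalised to vehicle treatment.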

[2] = NCI Yeast Anticancer Drug Screen. Data for the mec2-1 strain (AID 157); settings: S. cerevisiae mec2-1 strain, stronger effect = higher value
Method in brief: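 Readout is yeast growth inhibition, normalised to vehicle-treated controls, in the mec2-1 strain exposed to compound.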

[3] = NCI Yeast Anticancer Drug Screen. Data for the sgs1 mgt1 strain (AID 161);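 note: 0% = growth of cultures given vehicle only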; settings: S. cerevisiae sgs1 mgt1 strain, stronger effect = higher value
Method in brief: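 Yeast cells carrying a defined DNA-repair defect were exposed to test compounds. Growth inhibition was measured relative to vehicle-treated controls.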

[4] = NCI Yeast Anticancer Drug Screen. Data for the cln2 rad14 strain (AID 165);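 note: 0% = growth equal to vehicle treated cultures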; settings: S. cerevisiae cln2 rad14 strain, stronger effect = higher value
Method in brief: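 Relative to vehicle controls, growth inhibition of compound-treated cln2 rad14 yeast was recorded.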

[5] = NCI Yeast Anticancer Drug Screen. Data for the bub3 strain (AID 167); settings: S. cerevisiae bub3 mutant strain, stronger effect = higher value
Method in brief: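 Growth of a checkpoint-deficient yeast mutant is measured after compound exposure. Values represent inhibition relative to vehicle.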

[6] = NCI Yeast Anticancer Drug Screen. Data for the mlh1 rad18 strain (AID 175); settings: S. cerevisiae mlh1 rad18 strain growth inhibition, stronger effect = higher value
Method in brief: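 Test agents were incubated with a yeast strain of defined genotype (DNA damage repair defect). Inhibition of growth was derived by comparison with vehicle-exposed cultures.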

[7] = at 5.0 µM (retest, dose inferred, filed as 0.5)
[8] = at 50.0 µM (retest, dose inferred, filed as 5.0)

Measured: growth inhibition

O=c1oc(-c2ccccc2Br)ns1
inactive: [1]; [7] 0% | [2]; [7] 3% | [3]; [7] 9% | [4]; [7] 4% | [5]; [7] -8% | [6]; [7] 6%
active: [1]; [8] 99% | [1]; at 50.0 µM 98.8% | [2]; [8] 100% | [2]; at 50.0 µM 99.6% | [3]; [8] 99% | [3]; at 50.0 µM 99.4% | [4]; [8] 99% | [4]; at 50.0 µM 89.8% | [5]; [8] 99% | [5]; at 50.0 µM 97.5% | [6]; [8] 99% | [6]; at 50.0 µM 99.3%

CCNc1cc(N)[n+](CC)c2n[nH]c(/N=C/c3cc(Cl)cc(Cl)c3O)c12
inactive: [1]; [7] 37% | [2]; [7] 26% | [3]; [7] 41% | [4]; [7] 63% | [6]; [7] 37%
active: [1]; [8] 80% | [1]; at 50.0 µM 88% | [2]; [8] 77% | [2]; at 50.0 µM 87.5% | [3]; [8] 98% | [3]; at 50.0 µM 89.8% | [4]; [8] 98% | [4]; at 50.0 µM 79.9% | [5]; [7] 87% | [5]; [8] 97% | [5]; at 50.0 µM 90.3% | [6]; [8] 78% | [6]; at 50.0 µM 88.2%

O=C1C=CC(=O)N1c1ccc(Cl)cc1Br
inactive: [1]; [7] 49% | [1]; [8] 42% | [2]; [7] 40% | [2]; [8] 44% | [4]; [7] 68% | [5]; at 50.0 µM 58.4% | [6]; [7] 28% | [6]; [8] 45%
active: [1]; at 50.0 µM 93.3% | [2]; at 50.0 µM 94.3% | [3]; [7] 100% | [3]; [8] 100% | [3]; at 50.0 µM 94.2% | [4]; [8] 100% | [4]; at 50.0 µM 92.4% | [5]; [7] 100% | [5]; [8] 99% | [6]; at 50.0 µM 92.5%

CCOC(=O)C(/C=N\C(=S)Nc1c(CC)cccc1C(C)(C)C)=C(/O)c1ccccc1
inactive: [1]; [7] 7% | [1]; [8] 61% | [1]; at 50.0 µM 51.5% | [2]; [7] 0% | [2]; [8] 46% | [2]; at 50.0 µM 49% | [3]; [7] 17% | [3]; [8] 35% | [3]; at 50.0 µM 64.5% | [4]; [7] -13% | [4]; [8] 43% | [4]; at 50.0 µM 67.2% | [5]; [7] -8% | [5]; at 50.0 µM 55.6% | [6]; [7] 4% | [6]; [8] 48% | [6]; at 50.0 µM 63%
active: [5]; [8] 73%

COc1cc2c(cc1OC)-c1nc(N)sc1CC2
active: [1]; at 50.0 µM 86.8% | [2]; at 50.0 µM 85.5% | [3]; at 50.0 µM 81.8% | [4]; at 50.0 µM 85.7% | [5]; at 50.0 µM 85.8% | [6]; at 50.0 µM 88.3%
inactive: [1]; [7] 2% | [1]; [8] -4% | [2]; [7] -2% | [2]; [8] -1% | [3]; [7] 2% | [3]; [8] -23% | [4]; [7] -4% | [4]; [8] 4% | [5]; [7] -2% | [5]; [8] -4% | [6]; [7] -1% | [6]; [8] 7%

CC(=O)OC1COC(n2nnc(C#N)c2C#N)C(OC(C)=O)C1OC(C)=O (configuration not stated)
active: [1]; at 50.0 µM 93.7% | [2]; at 50.0 µM 82.4% | [3]; at 50.0 µM 94.7% | [4]; at 50.0 µM 83% | [5]; at 50.0 µM 89.3% | [6]; at 50.0 µM 91.8%
inactive: [1]; [7] 4% | [1]; [8] 9% | [2]; [7] -7% | [2]; [8] 2% | [3]; [7] 1% | [3]; [8] 4% | [4]; [7] 3% | [4]; [8] 4% | [5]; [7] 1% | [5]; [8] 4% | [6]; [7] 0% | [6]; [8] 27%

C/C=C/C=N/N(c1nnc(-c2ccccc2)c(-c2ccccc2)n1)S(=O)(=O)c1ccc(C)cc1
inactive: [1]; [7] 58% | [1]; [8] 58% | [2]; [7] 29% | [2]; [8] 29% | [3]; [7] 36% | [3]; [8] 36% | [4]; [7] 38% | [4]; [8] 38% | [5]; [7] 52% | [5]; [8] 52% | [6]; [7] 34% | [6]; [8] 34%
active: [1]; at 50.0 µM 92.2% | [2]; at 50.0 µM 91.3% | [3]; at 50.0 µM 90.1% | [4]; at 50.0 µM 90% | [5]; at 50.0 µM 92.3% | [6]; at 50.0 µM 91.5%

O=C1C=C(c2cccc(-c3ccccc3)c2)CCC1
inactive: [1]; [7] 2% | [2]; [7] -2% | [3]; [7] -5% | [4]; [7] 2% | [5]; [7] 2% | [6]; [7] -1%
active: [1]; [8] 94% | [1]; at 50.0 µM 93.5% | [2]; [8] 96% | [2]; at 50.0 µM 95.3% | [3]; [8] 92% | [3]; at 50.0 µM 97.2% | [4]; [8] 92% | [4]; at 50.0 µM 95.8% | [5]; [8] 87% | [5]; at 50.0 µM 96.3% | [6]; [8] 92% | [6]; at 50.0 µM 96.4%

O=C(O)c1nc2cc(C(F)(F)F)ccc2nc1Nc1ccc(Cl)c(Cl)c1
inactive: [1]; [7] 23% | [2]; [7] 19% | [3]; [7] -16% | [3]; [8] 52% | [3]; at 50.0 µM 48.8% | [4]; [7] -7% | [5]; [7] 16% | [5]; [8] 64% | [5]; at 50.0 µM 55.1% | [6]; [7] 19%
active: [1]; [8] 77% | [1]; at 50.0 µM 86% | [2]; [8] 90% | [2]; at 50.0 µM 80.3% | [4]; [8] 85% | [4]; at 50.0 µM 76.5% | [6]; [8] 87% | [6]; at 50.0 µM 79.1%
